# According to PubChem BioAssay (NCI):
# This is part of a sample that, as a whole, favours compounds with a hit. Of some 83,000 tested, about 20% had one in any assay.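 Testing used 96-well plates and a 48-hour single-concentration exposure. Example: -40 means 40% of the starting cells died.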 Values without a mark were called inactive. The source made the active and inactive calls. Rule for the calls: active = growth percent below 10; inactive = the rest.
# Assays:
# Experiment in all cases: NCI-60 one-dose screen, 48 h (100 = growth as untreated, 0 = no growth, -100 = all killed)
# Details in all cases: 10 µM unless noted
# SK-MEL-2 melanoma = test system: SK-MEL-2 melanoma
# EKVX NSCLC = test system: EKVX NSCLC
# SN12C renal = test system: SN12C renal
# UO-31 renal = test system: UO-31 renal
# TK-10 renal = test system: TK-10 renal
# ACHN renal = test system: ACHN renal
# CAKI-1 renal = test system: CAKI-1 renal
# A498 renal = test system: A498 renal
# CCRF-CEM leukemia = test system: CCRF-CEM leukemia
# MOLT-4 leukemia = test system: MOLT-4 leukemia
# SR leukemia = test system: SR leukemia
# RPMI-8226 leukemia = test system: RPMI-8226 leukemia
# OVCAR-8 ovarian = test system: OVCAR-8 ovarian
# OVCAR-5 ovarian = test system: OVCAR-5 ovarian
# OVCAR-4 ovarian = test system: OVCAR-4 ovarian
# SK-OV-3 ovarian = test system: SK-OV-3 ovarian
# IGROV1 ovarian = test system: IGROV1 ovarian
# OVCAR-3 ovarian = test system: OVCAR-3 ovarian
# HS 578T breast = test system: HS 578T breast
# NCI/ADR-RES ovarian = test system: NCI/ADR-RES ovarian
SMILES,growth (SK-MEL-2 melanoma),growth (EKVX NSCLC),growth (SN12C renal),growth (UO-31 renal),growth (TK-10 renal),growth (ACHN renal),growth (CAKI-1 renal),growth (A498 renal),growth (CCRF-CEM leukemia),growth (MOLT-4 leukemia),growth (SR leukemia),growth (RPMI-8226 leukemia),growth (OVCAR-8 ovarian),growth (OVCAR-5 ovarian),growth (OVCAR-4 ovarian),growth (SK-OV-3 ovarian),growth (IGROV1 ovarian),growth (OVCAR-3 ovarian),growth (HS 578T breast),growth (NCI/ADR-RES ovarian)
Cc1cccc(-c2nc(Nc3cccc(S(N)(=O)=O)c3)c3ccccc3n2)c1,66.6%,45.5%,51.7%,29.7%,73.7%,38.1%,46.9%,47.7%,31.7%,27.6%,33%,38.3%,2.28% (active),77.2%,52.3%,102%,66.1%,73.4%,76.5%,22.8%
CC(=O)c1cc(C(=O)c2ccccc2)n2c1ccc1ccccc12,117%,98.5%,90.6%,55.5%,142%,91.7%,79.6%,129%,108%,87.6%,81.4%,95.6%,99%,103%,102%,85.8%,88.6%,112%,94.1%,101%
N/C(=N\c1nc2ccccc2s1)NC(=O)Nc1ccccc1Br,-0.501% (active),27.1%,-39.3% (active),11.3%,-15.6% (active),-39.3% (active),-17.4% (active),26.2%,12.6%,21.5%,12.1%,-0.145% (active),-55.7% (active),-17% (active),-59.1% (active),-6.97% (active),11.5%,-72.3% (active),-5.34% (active),-57.1% (active)
COc1cc2oc(-c3cccc(C(=O)Nc4ccc(Cl)cc4)c3)cc(=O)c2c(OCCNC(=O)[C@@H](N)CCC(=O)O)c1OC,104%,70.8%,61.6%,80.1%,114%,92.5%,68.9%,157%,75.6%,36.6%,42.7%,25.5%,73.7%,76.9%,91.9%,88.8%,62.9%,113%,88.9%,97.4%
COc1cc2oc(-c3cccc(C(=O)Nc4ccc(Cl)cc4)c3)cc(=O)c2c(OCCNC(=O)[C@H](CO)NC(=O)OC(C)(C)C)c1OC,-1.01% (active),24.1%,16.4%,23.6%,42.6%,13.5%,19.1%,71.9%,8.05% (active),5.42% (active),2.89% (active),-39.9% (active),18.3%,32%,36.4%,93.3%,25.3%,17.2%,26.5%,64.8%
CC12CC[C@@H]3[C@]4(C)COC(c5cn[nH]c5-c5cccc(Br)c5)O[C@@H]4CC[C@@]3(C)[C@@H]1CC(C1=CCOC1=O)O2 (stereo not given in full),31.6%,28.2%,43.3%,14.9%,58.6%,26.5%,39.9%,81.8%,9.66% (active),4.43% (active),28%,13.2%,31%,76.8%,25.4%,53.8%,48.7%,40.6%,51.5%,25.3%
CNS(=O)(=O)c1ccc(Nc2ccc(C(F)(F)F)cc2)c(-c2cn(C)cn2)c1,63.8%,49%,41.9%,9.13% (active),46.6%,48.9%,60.8%,50.7%,51.2%,37.1%,51.6%,35.6%,52.6%,68.3%,70.1%,86.8%,35.5%,54.7%,59.6%,35%
C=C1CCC2C3(C)COC(c4ccccc4F)OC3CCC2(C)C1CC(O)C1=CCOC1=O (stereo not given),17.2%,85.3%,39.1%,11.7%,107%,-23% (active),66%,141%,16.7%,48.9%,30.9%,10.7%,-11.4% (active),74.9%,50.3%,110%,51.4%,31.1%,78.3%,5.4% (active)
COc1c(F)ccc(C(=O)Nc2ccc3nc(NC(=O)C4CCCN(S(=O)(=O)c5ccc(Br)c(F)c5)C4)sc3c2)c1F (stereo not given),88.6%,88.5%,87.7%,72.1%,122%,81.5%,72.7%,112%,87.4%,42.5%,47.2%,52%,98.1%,102%,75.4%,102%,82.2%,96.8%,72.8%,83.4%
C#CCOc1cc(N(CC)CC)ccc1C(C(=O)NC(C)(C)C)N(C(=O)C1CCc2cc(F)ccc2O1)c1ccc(F)c(Cl)c1 (stereo not given),-6.45% (active),54.4%,55.8%,47.2%,85.2%,61.6%,41.1%,73%,52.8%,21.2%,35%,38.3%,69%,82.7%,57.8%,73.1%,70.5%,57.7%,75.2%,72.9%
C=C1CCC2C3(C)COC(c4cc(F)cc(F)c4)OC3CCC2(C)C1CC(O)C1=CCOC1=O (stereo not given),57.2%,83.3%,48.1%,49.6%,110%,67.8%,60.3%,120%,16.8%,33.7%,28.6%,11%,16.2%,87%,53.1%,102%,60.1%,61.4%,70.4%,14.5%
O=C1NC(=O)c2c1c1c3cc(Br)ccc3[nH]c1c1oc3ccc(F)cc3c21,-58.3% (active),20.7%,-39.1% (active),10.8%,66.7%,-72.5% (active),-64.8% (active),-83.1% (active),2.94% (active),-5.4% (active),4.79% (active),14.8%,-44.7% (active),51.7%,-88% (active),-5.1% (active),-46.9% (active),-33.3% (active),-34.9% (active),10%
Cc1ccc(S(=O)(=O)c2nc(S(=O)(=O)c3ccc(C)cc3)c(N3CCC(O)CC3)s2)cc1,66.6%,63.1%,74%,73.7%,129%,97.8%,69.2%,86.1%,23.8%,38%,15.7%,53.4%,75.3%,104%,65%,97.6%,75.6%,72.9%,59.3%,74.5%
CC(C)(C)OC(=O)/C=C/c1cccc2c1C(=O)NC(C)(c1cc3cc(Cl)ccc3oc1=O)N2 (stereo not given),43.6%,36.2%,50%,20.8%,66.2%,19.6%,42.4%,102%,24.2%,-14.6% (active),8.86% (active),1.99% (active),39.1%,67.1%,43.9%,47.6%,44.7%,43.8%,65.1%,25.4%
COc1cc(C2CC(c3cc(OC)c(OC)c(OC)c3)=Nc3c(N)nc(N)nc3N2)ccc1Oc1nc(NCCO)nc(N2CCOCC2)n1 (stereo not given),105%,84.3%,93%,84.1%,120%,101%,80.8%,105%,102%,96.7%,93.1%,95.5%,99.9%,106%,107%,104%,104%,107%,95%,97.6%
